# Data from PubChem BioAssay (NCATS).
# Results filed as inconclusive are left out. Active and inactive are the calls of the source. Unless noted, the call rests on the fitted dose curve; in most records, active means well fitted curve in the direction sought with a large enough effect; inconclusive means small, poorly fitted or top-dose-only effect, or another doubt; inactive means no such curve, though single readings can be large; an effect the other way counts as inactive or inconclusive.
# Key:
# [1] = qHTS assay for small molecule agonists of retinoid X receptor alpha signaling (AID 588544; calls by dose curve;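 on activation: 0% = DMSO basal wells and 100% = reference agonist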); conditions: HEK293T RXRa-UAS-bla, beta-lactamase reporter, 18 h; 530 nm emission
# [2] = target: Retinoic acid receptor RXR-alpha (Homo sapiens) (UniProt P19793); test: as above; conditions: HEK293T RXRa-UAS-bla, beta-lactamase reporter, 18 h; series mostly up to 76.7 µM
# Sequence of Retinoic acid receptor RXR-alpha (Homo sapiens) (P19793 whole entry, looked up): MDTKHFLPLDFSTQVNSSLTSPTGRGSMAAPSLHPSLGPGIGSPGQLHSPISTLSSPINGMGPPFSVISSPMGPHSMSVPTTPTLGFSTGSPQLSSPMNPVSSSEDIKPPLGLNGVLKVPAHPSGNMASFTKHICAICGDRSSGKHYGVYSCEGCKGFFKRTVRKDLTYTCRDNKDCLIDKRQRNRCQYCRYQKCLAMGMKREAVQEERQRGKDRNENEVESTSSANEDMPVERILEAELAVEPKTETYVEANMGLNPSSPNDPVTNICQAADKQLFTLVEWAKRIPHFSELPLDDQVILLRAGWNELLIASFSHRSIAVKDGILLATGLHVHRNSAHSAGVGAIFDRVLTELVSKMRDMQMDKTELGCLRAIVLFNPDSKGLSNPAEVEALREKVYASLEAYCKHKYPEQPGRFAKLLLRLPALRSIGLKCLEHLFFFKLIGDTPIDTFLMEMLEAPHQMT
# [3] = qHTS assay for small molecule antagonists of retinoid X receptor alpha signaling (AID 588546; active means well fitted inhibition curve with a large enough effect in the signal ratio, with a control signal flat, not every such curve was filed as active; the % refers to the signal ratio;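 further: cells stimulated with 9-cis-retinoic acid as agonist; on the % scale 0 is the no-effect control and ±100 the full control effect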); conditions: HEK293T RXRa-UAS-bla, beta-lactamase ratio, antagonist mode; measured here: W530 green channel, cytotoxicity proxy
# Summary of the method: (§1)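 Beta-lactamase reporter inhibition, read as CCF4 fluorescence ratio (ex 405, em 460/530 nm) after 2 h at RT. HEK293T UAS-bla cells, 2500/well, were stimulated with 9-cis-RA at 500 or 100 nM final alongside test compound for 18 h at 37 C.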
# [4] = target: Retinoic acid receptor RXR-alpha (Homo sapiens) (UniProt P19793); test: as above; conditions: HEK293T RXRa-UAS-bla, beta-lactamase ratio, antagonist mode
# Summary of the method: as §1
# [5] = target: Thyroid hormone receptor beta (Homo sapiens) (UniProt P10828); test: qHTS assay for small molecule antagonists of thyroid hormone receptor beta signaling (AID 588547; active means well fitted inhibition curve with a large enough effect in the signal ratio, with a control signal flat, not every such curve was filed as active; the % refers to the signal ratio;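 further: cells stimulated with 0.4 nM T3 agonist during compound exposure; on the % scale 0 is the no-effect control and ±100 the full control effect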); conditions: TR-UAS-bla HEK293, beta-lactamase ratio, antagonist mode, 18 h
# Sequence of Thyroid hormone receptor beta (Homo sapiens) (P10828 whole entry, looked up): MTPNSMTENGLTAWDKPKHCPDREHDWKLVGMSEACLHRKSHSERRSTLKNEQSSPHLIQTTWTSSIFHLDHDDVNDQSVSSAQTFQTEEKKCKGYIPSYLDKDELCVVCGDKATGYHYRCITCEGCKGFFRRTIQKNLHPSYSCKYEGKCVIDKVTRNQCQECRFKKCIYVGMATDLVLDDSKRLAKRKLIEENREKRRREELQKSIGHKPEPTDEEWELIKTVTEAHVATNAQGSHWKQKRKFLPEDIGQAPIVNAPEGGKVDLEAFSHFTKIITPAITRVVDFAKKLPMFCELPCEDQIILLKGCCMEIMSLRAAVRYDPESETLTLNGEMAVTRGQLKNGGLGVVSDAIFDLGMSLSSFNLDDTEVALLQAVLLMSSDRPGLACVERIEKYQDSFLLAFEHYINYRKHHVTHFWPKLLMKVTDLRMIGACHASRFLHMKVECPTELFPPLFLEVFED
# Summary of the method: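 Inhibition of T3-driven (0.4nM final) beta-lactamase reporter activity was measured over 0.59 nM to 92 uM compound after 18 h at 37 C. The cells were GripTite HEK293 TR-UAS-bla in charcoal/dextran-stripped serum, with CCF4 ratio read-out and IC50 from Hill fits.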
# [6] = qHTS assay for small molecule agonists of the antioxidant response element (ARE) signaling pathway (AID 651741; active means well fitted activation curve with a large enough effect in the signal ratio; the % refers to the signal ratio; further: % of control where 0% means no effect); conditions: HepG2 ARE-bla reporter, beta-lactamase FRET ratio, 16 h; series mostly up to 96 µM
# Summary of the method: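 Quantitative HTS in HepG2 cells stably expressing an ARE-beta-lactamase reporter; 16 h compound exposure at 37 C, followed by 2 h room-temperature incubation with LiveBLAzer B/G FRET substrate and fluorescence measurement.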
# [7] = qHTS assay for environmental chemicals that activate the Aryl hydrocarbon Receptor (AhR) signaling pathway (AID 651777); conditions: 1A2-DRE human hepatoma cells, luciferase, 24 h; stronger effect = higher value; further: % of control where 0% means no effect; nearly all actives have a fitted effect of over 15% in size
# Summary of the method: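 Reporter gene assay: hepatoma cells with DRE/CYP1A2-luciferase, 24 hr compound incubation at 37 C, 5% CO2, luminescence after One-Glo (30 min, RT).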
# [8] = target: Peroxisome proliferator-activated receptor alpha (Homo sapiens) (UniProt Q07869); test: qHTS assay for small molecule agonists of the peroxisome proliferator-activated receptor alpha (PPARalpha) signaling pathway (AID 651778); conditions: PathHunter PPARalpha complementation, chemiluminescence, 6 h; stronger effect = higher value; further: % of control where 0% means no effect
# Sequence of Peroxisome proliferator-activated receptor alpha (Homo sapiens) (Q07869 whole entry, looked up): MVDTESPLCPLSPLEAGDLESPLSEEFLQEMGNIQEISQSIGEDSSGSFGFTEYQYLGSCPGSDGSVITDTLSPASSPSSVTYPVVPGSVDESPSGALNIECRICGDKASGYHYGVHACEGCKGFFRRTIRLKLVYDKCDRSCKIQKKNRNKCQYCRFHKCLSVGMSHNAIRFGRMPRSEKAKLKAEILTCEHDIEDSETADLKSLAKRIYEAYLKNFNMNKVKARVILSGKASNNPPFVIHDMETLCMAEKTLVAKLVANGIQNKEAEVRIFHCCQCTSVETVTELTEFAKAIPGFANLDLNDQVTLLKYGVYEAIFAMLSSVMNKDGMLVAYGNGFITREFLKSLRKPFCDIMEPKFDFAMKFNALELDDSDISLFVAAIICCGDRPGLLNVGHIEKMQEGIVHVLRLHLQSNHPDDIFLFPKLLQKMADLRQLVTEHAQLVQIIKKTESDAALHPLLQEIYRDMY
# Summary of the method: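 Chemiluminescence from complemented enzyme reported PPARalpha activation in cells after 6 hr of compound treatment at 37 C. The detection reagent was incubated for 60 min at room temperature, and compounds were scored as agonists.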
# [9] = qHTS assay for small molecule agonists of the antioxidant response element (ARE) signaling pathway measured by Nrf2-dependant transcriptional activity (AID 720636; active means well fitted curve in the direction sought with a large enough effect in the repeat runs; an effect the other way counts as inactive or inconclusive;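 further: HepG2 cells with an ARE-driven luciferase reporter; % of control where 0% means no effect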); conditions: ARE-luc HepG2, Nrf2 luciferase reporter, 16 h; series mostly up to 92.4 µM
# Summary of the method: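 Nrf2-dependent transcription is measured in ARE-luc HepG2 cells: compound is applied for 16 hr at 37 C after a 6 hr attachment period, and luciferase activity is quantified by luminescence using ONE-Glo.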
# [10] = qHTS assay for small molecule agonists of the antioxidant response element (ARE) signaling pathway measured by Nrf2-dependant transcriptional activity - cell viability counter screen (AID 720653; active means well fitted curve in the direction sought with a large enough effect in the repeat runs; an effect the other way counts as inactive or inconclusive; further: on the % scale 0 is the no-effect control and ±100 the full control effect); conditions: ARE-bla HepG2 viability, CellTiter-Glo ATP luminescence, 16 h; stronger effect = lower value
# Summary of the method: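 Cytotoxicity counter screen: intracellular ATP quantified by CellTiter-Glo luminescence in the same ARE-bla HepG2 plates, after 16 h compound exposure and a 2 h beta-lactamase substrate step.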
# [11] = qHTS assay for cell viability of HEK293 cells (AID 743288); conditions: ATP luminescence (CellTiter-Glo), 18 h, stronger effect = lower value; further: on the % scale 0 is the no-effect control and ±100 the full control effect; nearly all actives have a fitted effect of over 50% in size
# Summary of the method: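 Parental HEK293 cells were seeded at 2,000 cells/well, rested at least 5 h at 37 C, then exposed to compounds in DMSO for 18 h at 37 C. Viability was read as ATP-dependent luciferase luminescence after 30 min at room temperature.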
# [12] = qHTS assay for cell viability of the p53RE-bla HCT-116 cell line (AID 743292); conditions: p53RE-bla HCT-116 viability, ATP luminescence, 16 h; series mostly up to 95 µM; further: on the % scale 0 is the no-effect control and ±100 the full control effect; nearly all actives have a fitted effect of over 55% in size
# Summary of the method: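 ATP-based luminescence, 16 h compound exposure at 37 C, p53RE-bla HCT-116 cells at 4,000/well.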
smiles,measurement,setting,value
COc1c(Cl)ccc(Cl)c1C(=O)O,max response,[1],-9.41%
same,outcome,[2],inactive
same,max response,[3],-0.329%
same,max response,[4],3.8% (inactive)
same,activity change % (negative = inhibition),[5],5.53% (inactive)
same,Potency,[6],inactive
same,activation,[7],1.18% (inactive)
same,max response,[8],0.109% (inactive)
same,outcome,[9],inactive
same,max response,[10],-4.23% (inactive)
same,max response,[11],-3.63% (inactive)
same,outcome,[12],inactive
